# “And” between values parts separate entries of the source, which are not always exact repeats. Equal values may be shown once. About 2,600 (1.2%) of roughly 220,000 compounds were called active.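 Rule for the calls: active = activation above the mean of all tested compounds plus 3 SD, set per screening run (cut at about 8.8% in these data); inactive = the rest.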 This excerpt belongs to a sample that is enriched for actives. The source holds several records for some structures; these can differ, active in one and inactive in another.
# Target: Wee1-like protein kinase (Homo sapiens) (UniProt P30291)
# Assay: Wee1 degradation inhibitors, primary screen, cell-based, HeLa, Wee1K328M-luciferase, luminescence (AID 1321);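 note: cells exposed to compound for 20 h before luminescence read; 0% = DMSO alone and 100% = MG132 at 30 µM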
# Settings: HeLa Luc-Wee1K328M stability, at 5 µM, stronger effect = higher value, 100% = proteasome inhibitor MG132 effect
row,Compound,reporter increase
1,CCOc1ccc(NC(=S)NC(=O)/C=C/c2ccc(OC)cc2)c([N+](=O)[O-])c1,9.57% (active)
2,COc1ccc(C(C)=O)cc1COc1ccc(Cl)c(C)c1,1.76% (inactive)
3,COc1ccc(CN2C(=O)C(C)S/C2=N/N=C/c2ccco2)cc1 (configuration not stated),5.4% (inactive)
4,O=[N+]([O-])c1cccc2ncccc12,-1.36% (inactive)
5,NS(=O)(=O)c1ccc(NC(=O)COC(=O)c2ccc(Cl)nc2)cc1,-1.21% (inactive)
6,COc1cc(C(F)(F)F)c(C(=O)N(C)c2ccc(Cl)cc2)cn1,-1.97% (inactive)
7,Cc1ccc2c(Cl)c(C(=O)NCCCn3ccnc3)sc2c1,18.1% (active)
8,CN(C(=O)COC(=O)c1cc(-c2ccco2)nc2ccccc12)C1CCS(=O)(=O)C1 (configuration not stated),-1.15% (inactive)
9,Cc1ccc(COc2ccc(/C=N/NC(=O)CN3CCCCC3)cc2)cc1,22.3% (active)
10,O=C(Nc1ccc2nc3n(c(=O)c2c1)CCCCC3)c1ccccc1Cl,0.41% (inactive)
11,COC(=O)c1ccc(S(=O)(=O)N(CCO)Cc2ccccc2)n1C,0.33% (inactive)
12,Cc1nc(-c2ccccc2)sc1-c1nnc(C2CC2)o1,-1.78% (inactive)
13,CCOC(=O)c1[nH]c(C)c(C(=O)OCC(=O)N2c3ccccc3CC2C)c1C (configuration not stated),15.6% (active)
14,CCOC(=O)C1=C(c2ccccc2)NC(=S)NC1c1ccc(Cl)cc1 (configuration not stated),3.7% (inactive)
15,CC12C(=O)N(c3ccccc3)C(=O)C1C(c1ccccc1)N1CCCN12 (configuration not stated),1.06% (inactive)
16,O=C(N/N=C/c1ccco1)c1ccc(NC(=O)C2CC2)cc1,1.48% (inactive)
17,CC(=O)N1CC[n+]2c(-c3ccc([N+](=O)[O-])cc3)csc21,-3.06% (inactive)
18,CCN(CC)CCCN=Cc1c(O)n(-c2ccc(C)cc2)c(=O)c2ccccc12,5.68% (inactive)
19,O=C(CSc1nnnn1-c1ccc(O)cc1)c1ccc(F)cc1,-3.92% (inactive)
20,CN(C)c1ccnc(Nc2ccc(F)cc2)c1C#N,4.88% (inactive)
21,COc1ccc(/C(C)=N/N2CCOCC2)c(O)c1,3.27% (inactive)
22,Clc1ccc(C[n+]2cc(-c3ccccc3)n3c2CCC3)cc1,-0.29% (inactive)
23,CC(CNS(=O)(=O)c1ccc(Br)cc1)CN(C)C (configuration not stated),-0.62% (inactive)
24,O=S(=O)(NCc1ccccn1)c1ccc(F)cc1,-3.61% (inactive)
25,Cc1cc(C)c2c(n1)nn1c(N3CCN(c4cccc(Cl)c4)CC3)cc(C)nc21,14.1% (active)

row,Compound,reporter increase
1,O=C(N/N=C\c1cc(Br)c(Br)o1)C1COc2ccccc2O1 (configuration not stated),3.79% (inactive)
2,COc1ccc(CN2C(=O)CC(Cc3ccc(C)cc3)C2=O)cc1OC (configuration not stated),10.8% (active)
3,NC(=S)N/N=C/c1ccc([N+](=O)[O-])cc1,-3.91% (inactive)
4,O=C(Nc1nc2ccccc2s1)c1ccc2c(c1)OCO2,-1.51% (inactive)
5,COc1ccc(O)c(C(=O)c2cnc3c(c2)c(-c2ccc(F)cc2)c(C#N)c(=O)n3C)c1,9.71% (active)
6,CC(C)(C)NC(=O)CN(C(=O)c1ccc(Cl)nc1)c1cccc2ccccc12,-1.92% (inactive)
7,O=S(=O)(Nc1ncccn1)c1ccc(NS(=O)(=O)c2cccc(Cl)c2Cl)cc1,9.1% (active)
8,O=C(NC(=S)Nc1cccc2c(O)cccc12)c1cccc(Br)c1,-1.09% (inactive)
9,OCCN1CCN(C(=S)c2ccc(-c3ccccc3)cc2)CC1,-3.59% (inactive)
10,COCc1cc(=O)oc2cc(NS(=O)(=O)c3ccc(C)cc3)ccc12,5.18% (inactive)
11,Cc1cc(=O)[nH]c(N/N=C/c2ccc3c(c2)OCCO3)n1,3.95% (inactive)
12,N/C(=N\OC(=O)c1cc(-c2ccccc2)nc2ccccc12)c1ccncc1,2.66% (inactive)
13,COc1ccccc1OCCOc1ccc(/C=N/n2cnnc2)cc1,3.34% (inactive)
14,Cc1ccc(CN(C)CC(=O)Nc2cccc([N+](=O)[O-])c2)o1,8.93% (active)
15,CC(=O)N(CCCN(C)C)c1nc2ccc(C)cc2s1,1.87% (inactive)
16,CC(=O)c1cc(C#N)c(SCC(=O)C(C)(C)C)nc1C,0.58% (inactive)
17,Cc1ccc2c(N)c(C(=O)c3ccccc3)sc2n1,3.2% (inactive)
18,CCn1c2ccccc2c2cc(NC(=O)Nc3ccc([N+](=O)[O-])cc3C)ccc21,-2.8% (inactive)
19,NC1=NC(=O)C(Cc2cccc(Cl)c2)S1 (configuration not stated),-3.99% (inactive)
20,Cc1nnc(SCC(=O)N2CCc3ccccc3C2)s1,-1.25% (inactive)
21,O=C(O)C1CCN1C1CCCCC1 (configuration not stated),8.91% (active)
22,CCOc1ccc(CN(Cc2ccco2)C(c2cccs2)c2nnnn2C(C)(C)C)cc1 (configuration not stated),9.99% (active)
23,COc1ccc(-c2cc(C(=O)NCCCn3ccnc3)no2)cc1,-0.75% (inactive)
24,Cc1ccc(Cl)c(OCC(=O)NN2CCN(C)CC2)c1,-4.89% (inactive)
25,COc1cc(N2C(=O)CC3(CCCC3)CC2=O)cc(OC)c1OC,-3.15% (inactive)

row,Compound,reporter increase
1,Nc1scc[n+]1Cc1cccc2cccnc12,4.15% (inactive)
2,NS(=O)(=O)c1ccc(NC2=CC(c3ccc(F)cc3)N(c3ccc(S(N)(=O)=O)cc3)C2=O)cc1 (configuration not stated),0.72% (inactive)
3,O=C1CC(Cc2ccc(Cl)cc2)C(=O)N1c1cc(Cl)ccn1 (configuration not stated),2.19% (inactive)
4,Cc1nnc(SCc2cc(=O)[nH]c(N3CCN(Cc4ccccc4)CC3)n2)s1,0.09% (inactive)
5,S=c1[nH]nc(-c2cccs2)n1/N=C/c1cccs1,-2.19% (inactive)
6,CC(=O)Nc1ccc(-c2csc(NC(=O)Nc3ccccc3)n2)cc1,16.9% (active)
7,Cc1ccc(NC(=O)CSCC(=O)NC2CCCCC2)cc1,0.26% (inactive)
8,O=C(O)C(c1ccccc1)C1(O)CCCCC1 (configuration not stated),7.89% (inactive)
9,COC(=O)c1sccc1NN1C(=O)c2ccccc2C1=O,-2.49% (inactive)
10,CN1CCN(c2ccc(S(=O)(=O)N3CCOCC3)cc2NC(=O)CCc2ccccc2)CC1,1.28% (inactive)
11,Cc1nnc(C)c2c(C)n(N)c(C)c12,3.05% (inactive)
12,Cc1[nH]c2ccccc2c1SCC(=O)Nc1nccs1,-4.02% (inactive)
13,C/C(=N\Nc1cccc(C(=O)O)c1)c1ccc2c(c1)Nc1ccccc1S2,2.58% (inactive)
14,Cc1ccc(/C=N/NC(=S)NC2CCCCC2)o1,3.18% (inactive)
15,CCN(CC(=O)Nc1cccc(S(N)(=O)=O)c1)Cc1nc2ccccc2c(=O)[nH]1,-3.31% (inactive)
16,CCn1c(C(C)NC(=O)c2ccc(C)cc2)n[nH]c1=S (configuration not stated),-0.98% (inactive)
17,Cc1cccc2c(=O)n3c(nc12)CCCCC3,-0.11% (inactive)
18,COc1ccc(CC(=O)n2nc(-c3cccnc3)nc2N)cc1,9.39% (active)
19,COc1ccccc1NC(=O)C1=C(C)NC(=O)NC1c1ccc(C)s1 (configuration not stated),9.03% (active)
20,CC#CC[N+](C)(C)CCCCCC,3.56% (inactive)
21,COc1ccc(-c2noc(CN(C)S(=O)(=O)c3ccc(C)cc3)n2)cc1,-2.95% (inactive)
22,Cc1ccc(-c2nc3ccccc3[nH]c2=O)cc1,9.13% (active)
23,O=C(c1c(Cl)cccc1Cl)N1CCN(c2cccc3[nH]ccc23)CC1,0.73% (inactive)
24,CC(C)S(=O)(=O)c1csc(NC(=O)Nc2ccc(Cl)cc2)c1Cl,14.2% (active)
25,Cn1c(=O)c2c(nc(N3CCCCCC3)n2CC(=O)c2ccc(Br)cc2)n(C)c1=O,-1.77% (inactive)

row,Compound,reporter increase
1,CC(C)(C)C(=O)Cn1c(NCCO)nc2ccccc21,-0.8% (inactive)
2,CC(C)NS(=O)(=O)c1ccc(NC(=O)C2CCCCC2)cc1,-3.05% (inactive)
3,O=C(CC1CCCCC1)NCc1ccc(F)cc1,8.97% (active)
4,COc1ccc(-c2ccc(OC(=O)NC3CCS(=O)(=O)C3)cc2)cc1 (configuration not stated),9.29% (active)
5,Cc1c(S(=O)(=O)NCc2ccccc2)c(=O)n(C)c(=O)n1C,-0.22% (inactive)
6,CCN(CC)CCNC(=O)c1ccc(NC(=O)c2c(F)cccc2Cl)cc1,1.18% (inactive)
7,Cc1cc(C)nc(SCc2cn3c(C)cc(C)nc3n2)n1,1.99% (inactive)
8,Cc1ccc(NC(=S)N2CCCC(c3ccccc3)=N2)cc1,-4.54% (inactive)
9,CC(C)CNC(=O)/C=C/C(=O)O,31.4% (active) and -2.62% (inactive)
10,Cc1ncn2cc(-c3ccc(Cl)cc3Cl)[nH]c(=O)c12,-1.11% (inactive)
11,COc1ccc(CCN2C(=O)CC(N3CCC(C(N)=O)CC3)C2=O)cc1OC (configuration not stated),-3% (inactive)
12,Cc1ccc(S/C(=N\S(=O)(=O)c2ccc(Cl)cc2)c2ccccc2)cc1,0.58% (inactive)
13,O=C(Cn1cnc2ccccc2c1=O)Nc1cccc(S(=O)(=O)N2CCCCC2)c1,-0.22% (inactive)
14,COc1ccc(NC(=O)C2CCC(CNc3c(N4CCCCC4)c(=O)c3=O)CC2)c(OC)c1 (configuration not stated),1.06% (inactive)
15,NC(=O)Cc1ccc2c(c1)[nH]c1ccccc12,0.52% (inactive)
16,CCn1nc(C(=O)OCC(=O)N2c3ccccc3CC2C)c2ccccc2c1=O (configuration not stated),-0.36% (inactive)
17,O=C(O)C#Cc1cccc2ccccc12,6.16% (inactive)
18,Cc1ccc(NC(=S)NCc2ccccc2Cl)c(C)c1,4.9% (inactive)
19,Cc1ccc(C(=O)OC(C)CN2CCOCC2)cc1 (configuration not stated),2.34% (inactive)
20,Cc1nnc2n1N=C(c1ccc3c(c1)NC(=O)CO3)CS2,-1.74% (inactive)
21,CCN(CC)CCn1c(N)c(S(=O)(=O)c2ccccc2)c2nc3ccccc3nc21,12.4% (active)
22,CSc1nc2ccc(NC(=O)c3c(F)cccc3F)cc2s1,4.29% (inactive)

# Source: PubChem BioAssay AID1321 (The Scripps Research Institute Molecular Screening Center, 2008)
